Experimental data published in paper PMC5540273 (PLoS ONE, 2017).

What follows are compounds tested on FRK. Conditions: concentration: 1 μM,replicates: in singlicate; n = 1.
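Note: KINOMEscan kinase panel screen.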

| SMILES | %Inh [%] |
| --- | --- |
| O=C(Nc1cccc(C(F)(F)F)c1)c1cccc(Oc2ccc3nccn3n2)c1 | 87 |
| CCCC(=O)Nc1n[nH]c2ncccc12 [SB-601436] | 0 |
| C[C@@H]1CNc2c(sc3ccc4nc(-c5ccc(O)cc5)ccc4c23)C(=O)N1 | 0 |
| COC(=O)c1cccc(NC(=O)NC2CCN(c3ccnc(NCc4ccc(F)cc4)n3)CC2)c1 [GSK1379860] | 16 |
| CC(=O)Nc1ccc(-c2cc3ncnc(SCC(=O)O)c3s2)cc1 | 0 |
| NC(=O)c1ccc(-c2cc3ncnc(SCC(=O)O)c3s2)cc1 | 0 |
| C[C@@H]1CCN(C(=O)N2CCCC2)C[C@@H]1N(C)c1ncnc2[nH]ccc12 | 0 |
| CCn1c(-c2nonc2N)nc2cncc(Br)c21 [SB-738004] | 0 |
| Cc1ccc(CC(=O)N2CCc3cc(-c4cn(C)c5ncnc(N)c45)ccc32)cc1 [GSK2634758] | 0 |
| Nc1nccc(-c2ccc3c(N)n[nH]c3c2)n1 [GSK1034945] | 0 |
| COc1cccc(C2=C(Nc3cccc(Cl)c3)C(=O)NC2=O)c1 [SB-341556] | 16 |
| Cc1n[nH]c2cc(Nc3ccnc(Nc4cccc(CN5CCOCC5)c4)n3)ccc12 [GW682569] | 0 |
| Cl.Cl.NC[C@H](CC1CCCCC1)NC(=O)c1ccc(-c2ccnc3[nH]ccc23)s1 [GSK1581428] | 10 |
| COc1cc2c(Nc3ccc(NC(=O)c4ccccc4)cc3)ncnc2cc1OCCCN1CCOCC1 [GSK301329] | 7 |
